Drawing on PubChem BioAssay, this text covers composite z-score for 10 molecules.

Each structure is given as a SMILES string.

The assay has as its target Carbonic anhydrase 2 (Homo sapiens) (UniProt P00918). Description: compounds binding carbonic anhydrase 2 – biochemical, small-molecule microarray, Alexa647-labelled CAII, profiling panel (AID 1122). As to conditions: CAII-A647 binding fluorescence, higher = more signal.
`CC(C)(C)N1CC=CC23O[C@@H]4/C=C\CCCOC(=O)C4[C@H]2C(=O)N(CCCCCCO)[C@@H]3C1=O` (stereo not given in full): the composite z-score turned out to be 0.938.
In the case of `CCC[C@@H]1C=C(C(=O)OCC)[C@H](c2ccccc2)N1S(=O)(=O)c1ccc(C)cc1`, the composite z-score worked out at 0.214.
As for `O=C1OCCC=C[C@H]2OC34C=CCN(CCN5CCOCC5)C(=O)[C@H]3N(CCCO)C(=O)[C@@H]4C12` (stereo not given in full), the composite z-score amounted to 0.0003.
For `CCOC(=O)C1=C[C@@H](C(C)(C)C)N(S(=O)(=O)c2ccc(C)cc2)[C@H]1c1ccccc1Cl`, the composite z-score came to 0.223.
Next, `C[C@H]1C2[C@H](Cc3ccccc3)NC(=O)[C@]23C(=O)NCC(=O)N2CCC[C@H]2C(=O)NC/C=C\C/C=C/C3[C@@H]2O[C@]12C` (stereo not given in full): 0.718; `COc1ccc([Si](C)(C)[C@@H]2[C@@H](CCO)O[C@]3(C(=O)N(Cc4ccccc4)c4ccc(N5C(=O)c6ccccc6Oc6ccccc65)cc43)[C@H]2C)cc1`: -0.0035; `COCCOC(=O)N1C(=O)[C@@]2(c3ccccc31)[C@H](C(N)=O)[C@H]1C(=O)O[C@H](c3ccccc3)[C@H](c3ccccc3)N1[C@@H]2c1ccc(OCCO)cc1`: 0.508.
`COCCCNC(=O)[C@@H]1c2ccccc2C(=O)N(Cc2cc(C(F)(F)F)cc(C(F)(F)F)c2)[C@H]1c1ccc(CO)cc1` had a composite z-score of 0.685.
`NCCCC[C@@H]1NC(=O)[C@H]2C[C@@H](C(=O)NCc3ccc(F)cc3)[C@@H](c3ccc(O)cc3)N2C1=O` gave a composite z-score of 0.738.
Next, `CC(C)C[C@@H]1NC(=O)[C@H]2C[C@@H](C(=O)NCCCCCNC(=O)CS)[C@@H](c3ccc(O)cc3)N2C1=O`: 0.414.
